Source: PubChem BioAssay (National Center for Advancing Translational Sciences (NCATS))
Sampled rows, rich in hits. Any-hit rate of the full collection: about 2.5%.
Cruzain inh noDet: cruzain (T. cruzi) inhibition without detergent; P25779; purified cruzain, Z-FR-AMC fluorescence, no detergent; Potency, µM, most hits filed as inhibitors; actives 2.3% (n = 200,000); also: nearly all actives have a fitted effect of over 40% in size
Target sequence (P25779 123-467 limits assumed): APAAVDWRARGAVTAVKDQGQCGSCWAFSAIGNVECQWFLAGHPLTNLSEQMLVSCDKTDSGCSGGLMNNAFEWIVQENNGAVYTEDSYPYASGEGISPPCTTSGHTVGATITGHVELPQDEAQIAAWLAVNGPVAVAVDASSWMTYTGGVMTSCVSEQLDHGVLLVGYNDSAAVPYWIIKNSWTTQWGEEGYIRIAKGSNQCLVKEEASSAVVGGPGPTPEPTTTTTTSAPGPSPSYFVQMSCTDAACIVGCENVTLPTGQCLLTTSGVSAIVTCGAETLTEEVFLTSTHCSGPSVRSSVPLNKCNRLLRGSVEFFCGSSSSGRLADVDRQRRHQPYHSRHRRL
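Purified cruzain at 1.5 nM, pre-incubated 15 min with compound at room temperature in 100 mM sodium acetate pH 5.5, 5 mM DTT, 0.00005% Triton X-100. Reaction started with 2 uM Z-FR-AMC; AMC fluorescence increase over 60 s gives rate.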
Cruzain Triton: cruzain (T. cruzi) inhibition with detergent; AID 1478; Potency, µM, most hits filed as inhibitors; purified cruzain, Z-FR-AMC fluorescence, 0.01% Triton; actives 0.43% (n = 200,000); P25779; also: nearly all actives have a fitted effect of over 40% in size
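15 min RT preincubation of 1.5 nM cruzain with compound, then 2 uM Z-FR-AMC added; kinetic AMC fluorescence, 60 s delta. Triton X-100 0.01%, pH 5.5.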
Large screens that a line does not name were inactive. Calls follow the shape of the dose curve; as a rule, active = well fitted curve in the direction sought with a large enough effect; inconclusive = small, poorly fitted or top-dose-only effect, or another doubt; inactive = no such curve, though single readings can be large; an effect the other way counts as inactive or inconclusive.

CCN1CCN(C(=S)Nc2ccc(Cl)cc2Cl)CC1	none
Oc1csc(Cc2nc(-c3ccc(-c4ccccc4)cc3)cs2)n1	Cruzain inh noDet 10µM
Cc1cc([N+](=O)[O-])ccc1-c1ccc(C2Nc3ccccc3C(=O)N2O)o1 (stereo unspecified)	Cruzain inh noDet 20µM
COc1ccc(Nc2nnc(SCC(=O)Nc3cc(C)on3)s2)cc1	none
CN(C)c1nc(N(C)C)nc(N(C)C)n1	none
C=CCn1c(SCc2nc3sc4c(c3c(=O)[nH]2)CCCC4)nc2ccccc2c1=O	Cruzain inh noDet 13µM
O=c1c2ccccc2nc(CSc2ncnc3nc[nH]c23)n1-c1ccccc1	none
O=C(CSc1oc(-c2ccccc2)nc1S(=O)(=O)c1ccccc1)c1ccccc1	Cruzain inh noDet inconclusive
CCOc1ccc2[nH]c(=O)c(CN(Cc3ccco3)Cc3nnnn3Cc3ccccc3)cc2c1	none
O=C(N/C=N/O)C1=NOC(CNc2ncc(C(F)(F)F)cc2Cl)C1 (stereo unspecified)	none
CC(C)(C)C1CCC2(CC1)Nc1cccc3cccc(c13)N2	Cruzain inh noDet 25µM
C=CCSc1nnc(CSc2nc3sc4c(c3c(=O)[nH]2)CCCC4)n1-c1ccccc1	none
O=C(Nc1nc(-c2cccs2)cs1)c1ccc(S(=O)(=O)N2CCCC2)cc1	none
O=C(C[C@@H](c1ccccc1)N1CCCCC1)c1ccccc1	none
O=S(=O)(c1ccc2c(c1)nc1n2CCC1)N1CCOCC1	none
O=C1C2=C(Nc3ccccc3SC2c2ccc(Cl)c(Cl)c2)c2ccccc21 (stereo unspecified)	Cruzain inh noDet 10µM
CO[C@@H]([CH2][Hg])CN1C(=O)c2ccccc2S1(=O)=O.Cn1c(=O)c2nc[nH]c2n(C)c1=O	none
CSc1ccc(C(=O)Nc2ccc(-c3nc4ccccc4s3)c(O)c2)cc1	none
CC(=O)c1cccc(NC(=O)c2sc(-n3nc(C)c(Cc4ccccc4)c3C)nc2C)c1	none
O=C(NCCSc1c(-c2ccc(Br)cc2)[nH]c2ccccc12)c1ccc(S(=O)(=O)N2CCOCC2)cc1	Cruzain inh noDet inconclusive
COc1cc(NC(=O)Cn2nnc(-c3ccc(C(F)(F)F)cc3)n2)c(C(=O)O)cc1OC	Cruzain inh noDet inconclusive
COc1ccc(C(=O)c2cnc3ccc(C)cc3c2S(=O)(=O)c2ccccc2)cc1	Cruzain inh noDet inconclusive
Oc1csc(Cc2nc(-c3ccc4ccccc4c3)cs2)n1	Cruzain inh noDet inconclusive
COc1cccc(/C=N/NC(=O)c2cccc([N+](=O)[O-])c2)c1OS(=O)(=O)c1ccccc1	none
COC(=O)c1c(NC(=O)CN2C(=O)NC3(CCC(C(C)(C)C)CC3)C2=O)sc2c1CCCCC2 (stereo unspecified)	Cruzain inh noDet 15.8µM
CSc1nc(NCCOCCO)c2sc3nc(-c4ccco4)c4c(c3c2n1)CCC4	Cruzain Triton 7.94µM
c1cc2c(cc1Nc1nc(-c3ccc4c(c3)OCO4)cs1)OCCO2	Cruzain inh noDet 10µM
COC(=O)[C@H](CCCN=C(N)N)NC(=O)CCCc1c(-c2ccccc2)[nH]c2c(F)cc(F)cc12	none
O=C(NCCCc1nc2ccccc2n1Cc1c(F)cccc1Cl)C1CCCCC1	none
c1csc(Cc2nn3c(-c4n[nH]c5c4CCC5)nnc3s2)c1	Cruzain inh noDet inconclusive
Cc1ccccc1NC(=O)c1sc2nc3n(c(=O)c2c1C)N=C(c1ccccc1)CS3	none
Cc1ccccc1N1CC(C(=O)Nc2nnc(SCC(=O)Nc3nccs3)s2)CC1=O (stereo unspecified)	none
CSc1nc(NCc2ccco2)c2sc3nc(C(C)C)c4c(c3c2n1)CC(C)(C)OC4	none
c1ccc2sc(Nc3nc4cc5c(cc4s3)OCO5)nc2c1	Cruzain inh noDet 25.1µM
CCSc1nnc(NC(=O)c2ccc3c(c2)OCO3)s1	Cruzain inh noDet 25.1µM
Cc1nc(-c2cccc(S(=O)(=O)N3CCCCCC3)c2)cs1	none
O=C1CN(C(=O)CSc2nc3ccccc3n2CCc2ccccc2)c2ccccc2N1	none
COc1ccc(OC)c(NC(=O)c2ccc3c(=O)n(CCc4ccccc4)c(=S)[nH]c3c2)c1	Cruzain inh noDet 10µM
c1coc(-c2nc3ccccc3nc2-c2ccco2)c1	Cruzain inh noDet 12.6µM, Cruzain Triton 14.1µM
CC(=O)NCCNc1nc(-c2cccnc2)nc2ccccc12	none
CCSc1nnc(NC(=O)c2cc(C)on2)s1	none
Cc1cc2oc(=O)cc(-c3ccccc3)c2c(C)c1-c1ccc(N(C)C)cc1	Cruzain inh noDet 14.1µM
COc1cccc(/C=N/NC(N)=S)c1OS(=O)(=O)c1ccccc1	Cruzain inh noDet 5.01µM, Cruzain Triton 14.1µM
O=C(COc1ccc2ccccc2c1Br)NC(=S)Nc1cccc(CO)c1	Cruzain inh noDet 31.6µM
O=[N+]([O-])c1cc(/C=N/N2CCN(C3c4ccccc4-c4ccccc43)CC2)ccc1Cl	Cruzain inh noDet 13µM
CCOC(=O)N1CCc2c(sc(NCc3cccc(F)c3)c2C(=O)Nc2ccc(OCC)cc2)C1	none
COc1cc(NC(=O)Cn2c(=O)oc3cc(S(=O)(=O)N4CCCCCC4)ccc32)cc(OC)c1	none
O=C(Nc1ccc(Cl)c(Cl)c1)Nc1ccc(N2CCCC2)c(S(=O)(=O)Nc2ccccc2Cl)c1	Cruzain inh noDet inconclusive
CN1CCN(c2ccc3nc(-c4ccc5nc(-c6ccc(O)cc6)[nH]c5c4)[nH]c3c2)CC1	none
COc1cccc(/C=C/c2nc(C#N)c(NC3CCCCC3)o2)c1	none
O=C(NCCc1ccc(Cl)cc1)c1cccn1-c1nnc(N2CCCC2)s1	none
Cn1cc(S(=O)(=O)N2CCCCCC2)cc1C(=O)N1CCN(c2ccc(Cl)cc2)CC1	none
COc1c(C2=CC(=O)N(C)C2=O)c2c(n1C)C(=O)c1ccccc1C2=O	none
Cc1ccc(C)c2sc(NC(=O)c3ccc(N4C(=O)CCC4=O)cc3)nc12	Cruzain inh noDet 20µM
Cc1cccc(N2CC(C(=O)Nc3nnc(SCC(=O)Nc4nccs4)s3)CC2=O)c1 (stereo unspecified)	Cruzain inh noDet 6.31µM
Cc1ccc(C(=O)COC(=O)CNC(=O)COc2ccccc2C)cc1C	Cruzain inh noDet inconclusive, Cruzain Triton 15.8µM
CCc1ccc(-c2nn[nH]n2)cc1	none
CCOC(=O)c1c(NC(=O)c2cc(-c3ccc(Cl)s3)nc3ccccc23)sc(C(N)=O)c1C	none
O=C(c1cc(C(=O)NCc2ccccc2)c(=O)n(Cc2ccccc2)c1)c1cc(Br)ccc1O	Cruzain inh noDet 3.98µM
COC(=O)c1nn(-c2ccccc2)c(Cl)c1/C=N/OCc1ccc(Cl)cc1Cl	none
O=C(Cc1cccs1)N/N=C/C(Br)=C/c1ccccc1	Cruzain inh noDet 15.8µM
Cc1ccccc1NC(=O)CCC(=O)OCC(=O)c1ccc(-c2ccccc2)cc1	Cruzain inh noDet 13µM
CCCn1c(C)nc2c(NC(C)CCCN(CC)CC)nc(C)nc21 (stereo unspecified)	none
O=C(O)[C@@H]1[C@@H](C(=O)NCc2cccnc2)[C@@H]2C=C[C@@H]1O2	none
COCCNC(=O)Nc1ccc2nc(-c3cccs3)c(-c3cccs3)nc2c1	Cruzain inh noDet inconclusive
Cc1ccc(NC(=O)COC(=O)Cn2nc(C)c([N+](=O)[O-])c2C)c([N+](=O)[O-])c1	none
O=C(N/N=C/c1c[nH]c2ccccc12)c1cc(-c2ccc(-c3ccccc3)cc2)n[nH]1	Cruzain inh noDet 7.94µM
CC(=O)N1CCN(CC(=O)Nc2c(Cl)cc(Cl)cc2Cl)CC1	none
